Measured values published in PubChem BioAssay AID1159580 (chemical genetic matrix, 2015).
In all, about 5,500 compounds went through this assay and about 2,000 (36%) were called active. About 18% were inconclusive and are not listed. No stated cut-off is given here; in the data, active means normalized growth mostly below about 0.91 (no sharp cut-off); inconclusive means no clear call, values can overlap the other calls; inactive means mostly above about 0.92. The list shows a part of the results.

Test: chemical genetic growth profiling, strain panel (AID 1159580);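 further: tested at 20 µM; growth read once vehicle control cultures reached saturation at 30 °C; 1 = growth at the plate median or of vehicle wells; lower values mean less growth of the strain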
Details: S. cerevisiae deletion strains, growth OD

Measured: normalized growth

CCCCCCCCCCCCCCCCCCOC[C@H](COP(=O)([O-])OCC[N+](C)(C)C)OC
inactive: locus YAL013W, strain DEP1, hits give low values 1 | locus YAL040C, strain CLN3, hits give low values 1.04 | locus YCL061C, strain MRC1 (second series), hits give low values 1.02 | locus YDR363W, strain ESC2, hits give low values 0.992 | locus YER002W, strain NOP16, hits give low values 1.04 | locus YMR263W, strain SAP30, hits give low values 0.998 | locus YMR307W, strain GAS1, hits give low values 1 | locus YNL153C, strain GIM3, hits give low values 0.997 | locus YNL175C, strain NOP13, hits give low values 1.05 | locus YNL197C, strain WHI3, hits give low values 1.01 | locus YNL224C, strain SQS1, hits give low values 1.04 | locus YNL322C, strain KRE1, hits give low values 0.988 | locus YOR083W, strain WHI5 (second series), hits give low values 1.02

CCCCCCCC/C=C/CCCCCCCCOP(=O)([O-])OCC[N+](C)(C)C
active: locus YAL021C, strain ccr4, hits give low values 0.0587 | locus YAL026C, strain drs2, hits give low values 0.0561 | locus YAL030W, strain snc1, hits give low values 0.053 | locus YBL061C, strain skt5, hits give low values 0.0558 | locus YBR009C, strain hhf1, hits give low values 0.0546 | locus YBR023C, strain chs3, hits give low values 0.0583 | locus YBR171W, strain sec66, hits give low values 0.0745 | locus YBR231C, strain swc5, hits give low values 0.0586 | locus YBR279W, strain paf1, hits give low values 0.0563 | locus YCL011C, strain gbp2, hits give low values 0.0519 | locus YCL016C, strain dcc1, hits give low values 0.0586 | locus YCL061C, strain MRC1, hits give low values 0.0589 | locus YCL069W, strain vba3, hits give low values 0.0556 | locus YCR088W, strain abp1, hits give low values 0.0562 | locus YDL005C, strain med2, hits give low values 0.0694 | locus YDL040C, strain nat1, hits give low values 0.0556 | locus YDR001C, strain nth1, hits give low values 0.0555 | locus YDR069C, strain doa4, hits give low values 0.0593 | locus YDR137W, strain rgp1, hits give low values 0.105 | locus YDR159W, strain sac3, hits give low values 0.0716 | locus YDR195W, strain ref2 0.0966 | locus YDR297W, strain sur2, hits give low values 0.0533 | locus YDR334W, strain swr1, hits give low values 0.0581 | locus YDR335W, strain msn5, hits give low values 0.0561 | locus YDR392W, strain spt3, hits give low values 0.0625 | locus YEL003W, strain gim4, hits give low values 0.0513 | locus YEL037C, strain rad23, hits give low values 0.0533 | locus YEL061C, strain CIN8 (second series), hits give low values 0.0564 | locus YER015W, strain faa2, hits give low values 0.0609 | locus YER016W, strain bim1, hits give low values 0.0567 | locus YER111C, strain swi4, hits give low values 0.0743 | locus YER155C, strain BEM2 (second series), hits give low values 0.0793 | locus YFR010W, strain ubp6, hits give low values 0.0589 | locus YGL167C, strain pmr1, hits give low values 0.0691 | locus YGL173C, strain kem1, hits give low values 0.0671 | locus YGL227W, strain vid30, hits give low values 0.0578 | locus YGL240W, strain doc1, hits give low values 0.0658 | locus YGL253W, strain hxk2, hits give low values 0.0494 | locus YHR013C, strain ard1, hits give low values 0.0918 | locus YHR027C, strain rpn1, hits give low values 0.0597 | locus YHR142W, strain chs7, hits give low values 0.0608 | locus YJL092W, strain hpr5, hits give low values 0.0556 | locus YJL095W, strain BCK1 (second series), hits give low values 0.0534 | locus YJL115W, strain asf1, hits give low values 0.0664 | locus YJL129C, strain trk1, hits give low values 0.0759 | locus YJL154C, strain vps35, hits give low values 0.0613 | locus YJL164C, strain tpk1, hits give low values 0.0536 | locus YJL166W, strain qcr8, hits give low values 0.0552 | locus YJL187C, strain SWE1, hits give low values 0.055 | locus YKL160W, strain elf1, hits give low values 0.0575 | locus YKR026C, strain gcn3, hits give low values 0.0565 | locus YKR091W, strain srl3, hits give low values 0.0556 | locus YLL001W, strain dnm1, hits give low values 0.0557 | locus YLL026W, hits give low values 0.0528 | locus YLL041C, strain sdh2, hits give low values 0.0534 | locus YLR027C, strain aat2, hits give low values 0.0482 | locus YLR221C, strain rsa3, hits give low values 0.0536 | locus YLR258W, strain gsy2, hits give low values 0.0544 | locus YLR262C, strain YPT6 (second series), hits give low values 0.0801 | locus YLR320W, strain mms22, hits give low values 0.066 | locus YLR342W, strain FKS1, hits give low values 0.0588 | locus YLR357W, strain rsc2, hits give low values 0.106 | locus YLR370C, strain arc18, hits give low values 0.056 | locus YLR384C, strain iki3, hits give low values 0.0574 | locus YML120C, strain ndi1, hits give low values 0.0534 | locus YMR058W, strain fet3, hits give low values 0.0555 | locus YMR125W, strain sto1, hits give low values 0.062 | locus YMR129W, hits give low values 0.0548 | locus YMR205C, strain PFK2, hits give low values 0.0726 | locus YMR231W, strain pep5, hits give low values 0.065 | locus YNL071W, strain lat1, hits give low values 0.0563 | locus YNL209W, strain ssb2, hits give low values 0.0577 | locus YNL248C, strain rpa49, hits give low values 0.0552 | locus YNL322C, strain KRE1 (second series), hits give low values 0.0595 | locus YNR049C, strain mso1, hits give low values 0.0525 | locus YOR001W, strain rrp6, hits give low values 0.0584 | locus YOR070C, strain gyp1, hits give low values 0.0589 | locus YOR080W, strain dia2, hits give low values 0.0596 | locus YOR083W, strain WHI5, hits give low values 0.0554 | locus YOR106W, strain vam3, hits give low values 0.0591 | locus YOR265W, strain rbl2, hits give low values 0.0537 | locus YOR270C, strain vph1, hits give low values 0.072 | locus YOR290C, strain snf2, hits give low values 0.0546 | locus YPL051W, strain arl3, hits give low values 0.0574 | locus YPL078C, strain atp4, hits give low values 0.058 | locus YPL106C, strain sse1, hits give low values 0.0823 | locus YPL240C, strain hsp82, hits give low values 0.054
